Reference: PubChem BioAssay AID1159580 (chemical genetic matrix, 2015)
Among all 5,500 compounds or so, about 2,000 (36%) were called active. Not shown: some 18% with an inconclusive outcome. Rule as the data show it: active = normalized growth mostly below about 0.91 (no sharp cut-off); inconclusive = no clear call, values can overlap the other calls; inactive = mostly above about 0.92. Some of the results follow.

Test: chemical genetic growth profiling, strain panel (AID 1159580);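 also: tested at 20 µM; growth read once vehicle control cultures reached saturation at 30 °C; 1 = growth at the plate median or of vehicle wells; lower values mean less growth of the strain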
Conditions: growth OD

Measured: normalized growth

CCc1ccc(CCOc2ccc(CC3SC(=O)NC3=O)cc2)nc1 (configuration not stated)
inactive: S. cerevisiae deletion strains, locus YJR075W, strain HOC1, active compounds read low 0.997 | S. cerevisiae deletion strains, locus YKL009W, strain mrt4, active compounds read low 1.01 | S. cerevisiae deletion strains, locus YKL068W, active compounds read low 0.991 | S. cerevisiae deletion strains, locus YKL085W, strain MDH1 (second series), active compounds read low 0.991 | S. cerevisiae deletion strains, locus YKL085W, strain MDH1, active compounds read low 0.991 | S. cerevisiae deletion strains, locus YKL160W, strain elf1, active compounds read low 1.02 | S. cerevisiae deletion strains, locus YKL190W, strain CNB1, active compounds read low 1.02 | S. cerevisiae deletion strains, locus YKR001C, strain vps1, active compounds read low 0.977 | S. cerevisiae deletion strains, locus YKR026C, strain gcn3, active compounds read low 1.01 | S. cerevisiae deletion strains, locus YKR091W, strain srl3, active compounds read low 0.999 | S. cerevisiae deletion strains, locus YLL001W, strain dnm1, active compounds read low 1 | S. cerevisiae deletion strains, locus YLL026W, active compounds read low 1.02 | S. cerevisiae deletion strains, locus YLL041C, strain sdh2, active compounds read low 1.01 | S. cerevisiae deletion strains, locus YLR027C, strain aat2, active compounds read low 1.01 | S. cerevisiae deletion strains, locus YLR039C, strain RIC1, active compounds read low 0.914 | S. cerevisiae deletion strains, locus YLR058C, strain SHM2, active compounds read low 1.01 | S. cerevisiae deletion strains, locus YLR102C, strain apc9, active compounds read low 0.988 | S. cerevisiae deletion strains, locus YLR113W, strain HOG1, active compounds read low 1.01 | S. cerevisiae deletion strains, locus YLR221C, strain rsa3, active compounds read low 1.01 | S. cerevisiae deletion strains, locus YLR258W, strain gsy2, active compounds read low 1.02 | S. cerevisiae deletion strains, locus YLR262C, strain YPT6 (second series), active compounds read low 0.99 | S. cerevisiae deletion strains, locus YLR262C, strain YPT6, active compounds read low 0.88 | S. cerevisiae deletion strains, locus YLR268W, strain sec22, active compounds read low 0.993 | S. cerevisiae deletion strains, locus YLR320W, strain mms22, active compounds read low 1.01 | S. cerevisiae deletion strains, locus YLR330W, strain CHS5, active compounds read low 1.01 | S. cerevisiae deletion strains, locus YLR342W, strain FKS1 (second series), active compounds read low 0.985 | S. cerevisiae deletion strains, locus YLR342W, strain FKS1, active compounds read low 1.02 | S. cerevisiae deletion strains, locus YLR357W, strain rsc2, active compounds read low 1.03 | S. cerevisiae deletion strains, locus YLR370C, strain arc18, active compounds read low 1.01 | S. cerevisiae deletion strains, locus YLR371W, strain rom2, active compounds read low 0.989 | S. cerevisiae deletion strains, locus YLR384C, strain iki3, active compounds read low 1.01 | S. cerevisiae deletion strains, locus YLR418C, strain cdc73, active compounds read low 0.969 | S. cerevisiae deletion strains, locus YML016C, strain PPZ1, active compounds read low 0.997 | S. cerevisiae deletion strains, locus YML032C, strain rad52, active compounds read low 0.998 | S. cerevisiae deletion strains, locus YML120C, strain ndi1, active compounds read low 1.02 | S. cerevisiae deletion strains, locus YML124C, strain tub3, active compounds read low 0.992 | S. cerevisiae deletion strains, locus YMR058W, strain fet3, active compounds read low 1.01 | S. cerevisiae deletion strains, locus YMR078C, strain ctf18, active compounds read low 0.985 | S. cerevisiae deletion strains, locus YMR125W, strain sto1, active compounds read low 1.02 | S. cerevisiae deletion strains, locus YMR129W, active compounds read low 1 | S. cerevisiae deletion strains, locus YMR205C, strain PFK2, active compounds read low 0.997 | S. cerevisiae deletion strains, locus YMR223W, strain ubp8, active compounds read low 0.995 | S. cerevisiae deletion strains, locus YMR231W, strain pep5, active compounds read low 0.995 | S. cerevisiae deletion strains, locus YMR263W, strain SAP30, active compounds read low 1.04 | S. cerevisiae deletion strains, locus YMR307W, strain GAS1, active compounds read low 0.938 | S. cerevisiae deletion strains, locus YNL067W, strain RPL9B, active compounds read low 1.06 | S. cerevisiae deletion strains, locus YNL071W, strain lat1, active compounds read low 1.01 | S. cerevisiae deletion strains, locus YNL128W, strain TEP1, active compounds read low 1.04 | S. cerevisiae deletion strains, locus YNL153C, strain GIM3, active compounds read low 1 | S. cerevisiae deletion strains, locus YNL183C, strain NPR1, active compounds read low 0.963 | S. cerevisiae deletion strains, locus YNL209W, strain ssb2, active compounds read low 0.997 | S. cerevisiae deletion strains, locus YNL233W, strain BNI4, active compounds read low 1.01 | S. cerevisiae deletion strains, locus YNL248C, strain rpa49, active compounds read low 1.02 | S. cerevisiae deletion strains, locus YNL250W, strain rad50, active compounds read low 0.995 | S. cerevisiae deletion strains, locus YNL271C, strain bni1, active compounds read low 1 | S. cerevisiae deletion strains, locus YNL298W, strain CLA4, active compounds read low 0.997 | S. cerevisiae deletion strains, locus YNL307C, strain MCK1, active compounds read low 0.994 | S. cerevisiae deletion strains, locus YNL322C, strain KRE1 (second series), active compounds read low 1.02 | S. cerevisiae deletion strains, locus YNL322C, strain KRE1, active compounds read low 0.994 | S. cerevisiae deletion strains, locus YNR049C, strain mso1, active compounds read low 1.01 | S. cerevisiae deletion strains, locus YNR052C, strain pop2, active compounds read low 1.01 | S. cerevisiae deletion strains, locus YOL006C, strain TOP1, active compounds read low 1 | S. cerevisiae deletion strains, locus YOL012C, strain htz1 1.21 | S. cerevisiae deletion strains, locus YOL147C, strain pex11, active compounds read low 0.996 | S. cerevisiae deletion strains, locus YOR001W, strain rrp6, active compounds read low 1.01 | S. cerevisiae deletion strains, locus YOR061W, strain CKA2, active compounds read low 0.999 | S. cerevisiae deletion strains, locus YOR069W, strain VPS5, active compounds read low 1 | S. cerevisiae deletion strains, locus YOR070C, strain gyp1, active compounds read low 1.01 | S. cerevisiae deletion strains, locus YOR080W, strain dia2, active compounds read low 1.01 | S. cerevisiae deletion strains, locus YOR083W, strain WHI5, active compounds read low 1 | S. cerevisiae deletion strains, locus YOR106W, strain vam3, active compounds read low 1.02 | S. cerevisiae deletion strains, locus YOR136W, strain idh2, active compounds read low 1 | S. cerevisiae deletion strains, locus YOR144C, strain elg1, active compounds read low 0.993 | S. cerevisiae deletion strains, locus YOR184W, strain ser1, active compounds read low 0.971 | S. cerevisiae deletion strains, locus YOR231W, strain MKK1, active compounds read low 0.98 | S. cerevisiae deletion strains, locus YOR265W, strain rbl2, active compounds read low 1.01 | S. cerevisiae deletion strains, locus YOR270C, strain vph1, active compounds read low 1.04 | S. cerevisiae deletion strains, locus YOR290C, strain snf2, active compounds read low 1 | S. cerevisiae deletion strains, locus YOR316C, strain cot1, active compounds read low 0.997 | S. cerevisiae deletion strains, locus YPL051W, strain arl3, active compounds read low 1.01 | S. cerevisiae deletion strains, locus YPL055C, strain LGE1, active compounds read low 1.02 | S. cerevisiae deletion strains, locus YPL078C, strain atp4, active compounds read low 1.01 | S. cerevisiae deletion strains, locus YPL106C, strain sse1, active compounds read low 1.02 | S. cerevisiae deletion strains, locus YPL240C, strain hsp82, active compounds read low 1.02 | S. cerevisiae deletion strains, locus YPL241C, strain CIN2, active compounds read low 1 | S. cerevisiae deletion strains, locus YPL256C, strain CLN2, active compounds read low 0.936 | S. cerevisiae deletion strains, locus YPR119W, strain clb2, active compounds read low 0.989 | S. cerevisiae deletion strains, locus YPR141C, strain kar3, active compounds read low 0.994 | S. cerevisiae deletion strains, locus YPR163C, strain tif3, active compounds read low 0.999 | S. cerevisiae deletion strains, locus YPR167C, strain met16, active compounds read low 0.996 | S. cerevisiae deletion strains, strain wtn01, active compounds read low 0.99 | S. cerevisiae strains, strain wild type, active compounds read low 1.01
